Experimental data as given in publication PMC7862700, “An all-to-all approach to the identification of sequence-specific readers for epigenetic DNA modifications on cytosine”.

Experiments:
Assay in all cases: DAPPL (digital affinity profiling via proximity ligation, sequencing); 10 mM Tris-HCl pH 7.5, 50 mM NaCl, 1 mM DTT, 4% glycerol, room temperature, 30 min; GST-TFs on glutathione beads, 16-mer random dsDNA library, 0.1% formaldehyde crosslink after washing; high values mean tight binding
Conditions in all cases: protein: recombinant; tags: N-terminal GST; dsDNA, one strand shown
FLI1 = biological target: T1, FLI1 (Homo sapiens, UniProt Q01543 1-452)
T1 sequence: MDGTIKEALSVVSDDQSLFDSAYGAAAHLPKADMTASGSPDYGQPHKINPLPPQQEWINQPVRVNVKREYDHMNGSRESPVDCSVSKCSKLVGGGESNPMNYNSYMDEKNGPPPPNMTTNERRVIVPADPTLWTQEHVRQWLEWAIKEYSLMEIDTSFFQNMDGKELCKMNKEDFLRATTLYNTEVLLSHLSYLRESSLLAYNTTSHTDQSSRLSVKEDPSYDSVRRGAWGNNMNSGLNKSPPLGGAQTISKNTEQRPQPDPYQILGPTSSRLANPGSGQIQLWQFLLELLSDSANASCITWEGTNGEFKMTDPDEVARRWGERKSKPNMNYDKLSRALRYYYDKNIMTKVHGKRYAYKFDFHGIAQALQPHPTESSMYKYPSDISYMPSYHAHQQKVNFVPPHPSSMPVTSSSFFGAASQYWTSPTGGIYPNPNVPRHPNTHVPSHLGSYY
Procedure, shortened: (§1)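 Human transcription factors carrying a GST fusion were produced in yeast, bound to glutathione beads, tagged with DNA barcodes and pooled together with a tag-only sample. Each pool was held with 200 nmole of a random double-stranded 16-mer DNA library in Tris/NaCl/DTT/glycerol buffer for 30 min at room temperature, then washed, crosslinked in 0.1% formaldehyde, proximity-ligated with BsaI/T4 ligase (1 h, 37 °C), PCR-amplified and sequenced on an Illumina NextSeq500. Binding signal is the read frequency of each hexamer for a given factor divided by its frequency in the tag-only sample.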

ELK1 = biological target: T2, ELK1 (Homo sapiens, UniProt P19419 1-428)
T2 sequence: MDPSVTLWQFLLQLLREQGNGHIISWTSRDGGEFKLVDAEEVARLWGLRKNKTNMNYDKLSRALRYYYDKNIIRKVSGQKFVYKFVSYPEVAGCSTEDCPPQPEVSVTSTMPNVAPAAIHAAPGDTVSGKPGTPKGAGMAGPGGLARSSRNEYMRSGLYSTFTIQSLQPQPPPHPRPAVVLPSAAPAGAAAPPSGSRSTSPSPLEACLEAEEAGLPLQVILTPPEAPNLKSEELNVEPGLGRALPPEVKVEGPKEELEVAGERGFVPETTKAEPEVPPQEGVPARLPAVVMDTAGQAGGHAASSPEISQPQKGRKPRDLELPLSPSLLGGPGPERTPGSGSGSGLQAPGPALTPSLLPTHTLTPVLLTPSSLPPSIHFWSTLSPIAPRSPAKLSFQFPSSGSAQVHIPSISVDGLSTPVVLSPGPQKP
Procedure, shortened: as §1

GABPA = biological target: T3, GABPA (Homo sapiens, UniProt Q06546 1-454)
T3 sequence: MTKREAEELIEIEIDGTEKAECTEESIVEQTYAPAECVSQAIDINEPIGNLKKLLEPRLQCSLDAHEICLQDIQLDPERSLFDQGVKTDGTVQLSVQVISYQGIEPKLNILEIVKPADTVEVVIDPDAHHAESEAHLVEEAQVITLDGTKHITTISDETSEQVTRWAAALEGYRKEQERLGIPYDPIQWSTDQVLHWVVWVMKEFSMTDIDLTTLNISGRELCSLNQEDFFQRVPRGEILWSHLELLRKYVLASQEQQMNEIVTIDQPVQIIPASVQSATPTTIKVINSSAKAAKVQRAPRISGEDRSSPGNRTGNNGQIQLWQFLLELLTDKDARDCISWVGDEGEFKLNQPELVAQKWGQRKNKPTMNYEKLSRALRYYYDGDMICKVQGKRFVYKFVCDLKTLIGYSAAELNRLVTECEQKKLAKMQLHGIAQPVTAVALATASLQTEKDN
Procedure, shortened: as §1

ERG = biological target: T4, ERG (Homo sapiens, UniProt P11308 1-479)
T4 sequence: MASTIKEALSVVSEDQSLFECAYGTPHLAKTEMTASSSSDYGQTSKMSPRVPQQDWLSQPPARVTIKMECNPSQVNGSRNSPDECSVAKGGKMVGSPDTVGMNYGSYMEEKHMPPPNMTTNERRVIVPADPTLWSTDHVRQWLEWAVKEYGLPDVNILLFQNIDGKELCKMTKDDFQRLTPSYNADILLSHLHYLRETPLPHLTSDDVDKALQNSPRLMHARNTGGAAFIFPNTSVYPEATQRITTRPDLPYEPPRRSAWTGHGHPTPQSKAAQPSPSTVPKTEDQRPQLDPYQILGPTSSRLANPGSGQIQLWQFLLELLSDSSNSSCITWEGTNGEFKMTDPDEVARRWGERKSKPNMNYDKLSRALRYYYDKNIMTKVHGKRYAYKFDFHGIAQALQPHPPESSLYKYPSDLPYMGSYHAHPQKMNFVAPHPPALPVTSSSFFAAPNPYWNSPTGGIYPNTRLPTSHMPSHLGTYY
Procedure, shortened: as §1

ELF1 = ELF1 (Homo sapiens, UniProt P32519 1-619)
Procedure, shortened: as §1

SPI1 = SPI1 (Homo sapiens, UniProt P17947 1-270)
Procedure, shortened: as §1

SPIB = SPIB (Homo sapiens, UniProt Q01892 1-262)
Procedure, shortened: as §1

ELK3 = biological target: T5, ELK3 (Homo sapiens, UniProt P41970 1-407)
T5 sequence: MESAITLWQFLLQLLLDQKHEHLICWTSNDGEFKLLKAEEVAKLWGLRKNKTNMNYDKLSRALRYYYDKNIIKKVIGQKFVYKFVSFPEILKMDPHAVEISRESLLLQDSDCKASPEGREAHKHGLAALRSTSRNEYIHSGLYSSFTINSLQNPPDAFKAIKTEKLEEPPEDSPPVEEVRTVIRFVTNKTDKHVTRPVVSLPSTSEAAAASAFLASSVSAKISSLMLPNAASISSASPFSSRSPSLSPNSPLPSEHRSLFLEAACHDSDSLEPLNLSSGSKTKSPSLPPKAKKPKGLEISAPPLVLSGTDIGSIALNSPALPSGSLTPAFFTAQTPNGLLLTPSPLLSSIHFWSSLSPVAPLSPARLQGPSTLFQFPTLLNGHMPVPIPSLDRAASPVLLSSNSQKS
Procedure, shortened: as §1

FEV = biological target: T6, FEV (Homo sapiens, UniProt Q99581 1-238)
T6 sequence: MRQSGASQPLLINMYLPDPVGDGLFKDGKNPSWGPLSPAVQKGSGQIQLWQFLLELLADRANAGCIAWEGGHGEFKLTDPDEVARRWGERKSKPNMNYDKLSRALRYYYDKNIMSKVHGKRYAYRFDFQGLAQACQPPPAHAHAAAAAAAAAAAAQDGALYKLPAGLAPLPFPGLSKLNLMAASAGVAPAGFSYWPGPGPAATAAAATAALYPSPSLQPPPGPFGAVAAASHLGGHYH
Procedure, shortened: as §1

ETV5 = ETV5 (Homo sapiens, UniProt P41161 1-510)
Procedure, shortened: as §1

SPIC = biological target: T7, SPIC (Homo sapiens, UniProt Q8N5J4 1-248)
T7 sequence: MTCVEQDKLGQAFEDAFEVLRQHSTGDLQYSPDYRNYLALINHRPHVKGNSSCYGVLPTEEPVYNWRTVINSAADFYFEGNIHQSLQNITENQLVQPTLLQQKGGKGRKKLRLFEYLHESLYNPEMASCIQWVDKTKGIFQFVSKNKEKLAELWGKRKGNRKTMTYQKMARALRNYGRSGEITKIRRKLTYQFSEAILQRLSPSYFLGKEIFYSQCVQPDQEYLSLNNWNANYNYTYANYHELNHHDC
Procedure, shortened: as §1

ELF4 = ELF4 (Homo sapiens, UniProt Q99607 1-663)
Procedure, shortened: as §1

ETV1 = ETV1 (Homo sapiens, UniProt P50549 1-477)
Procedure, shortened: as §1

ERF = biological target: T8, ERF (Homo sapiens, UniProt P50548 1-548)
T8 sequence: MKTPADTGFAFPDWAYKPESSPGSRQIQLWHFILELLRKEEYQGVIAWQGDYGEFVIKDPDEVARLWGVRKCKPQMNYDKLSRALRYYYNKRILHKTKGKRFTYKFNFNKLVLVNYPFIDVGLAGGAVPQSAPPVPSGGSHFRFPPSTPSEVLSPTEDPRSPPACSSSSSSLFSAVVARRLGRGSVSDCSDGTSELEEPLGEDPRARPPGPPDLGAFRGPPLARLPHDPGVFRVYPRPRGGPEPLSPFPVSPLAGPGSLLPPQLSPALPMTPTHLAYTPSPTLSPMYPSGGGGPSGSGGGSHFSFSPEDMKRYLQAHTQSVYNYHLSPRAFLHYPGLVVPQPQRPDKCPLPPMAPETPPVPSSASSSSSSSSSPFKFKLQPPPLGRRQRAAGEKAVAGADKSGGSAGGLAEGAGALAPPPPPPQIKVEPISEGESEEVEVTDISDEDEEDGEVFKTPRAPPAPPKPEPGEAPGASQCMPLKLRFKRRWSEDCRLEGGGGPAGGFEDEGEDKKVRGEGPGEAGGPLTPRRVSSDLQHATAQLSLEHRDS
Procedure, shortened: as §1

ETV3L = biological target: T9, ETV3L (Homo sapiens, UniProt Q6ZN32 1-361)
T9 sequence: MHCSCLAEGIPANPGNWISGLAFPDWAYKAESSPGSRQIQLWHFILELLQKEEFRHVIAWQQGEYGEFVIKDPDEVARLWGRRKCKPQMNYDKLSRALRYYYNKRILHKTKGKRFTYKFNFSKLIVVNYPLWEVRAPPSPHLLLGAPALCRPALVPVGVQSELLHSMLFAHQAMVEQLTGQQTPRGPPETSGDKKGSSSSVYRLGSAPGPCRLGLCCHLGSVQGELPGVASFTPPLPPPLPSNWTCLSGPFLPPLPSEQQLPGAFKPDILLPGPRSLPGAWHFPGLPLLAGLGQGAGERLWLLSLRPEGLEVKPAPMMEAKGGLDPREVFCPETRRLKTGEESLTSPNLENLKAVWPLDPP
Procedure, shortened: as §1

ETS2 = biological target: T10, ETS2 (Homo sapiens, UniProt P15036 1-469)
T10 sequence: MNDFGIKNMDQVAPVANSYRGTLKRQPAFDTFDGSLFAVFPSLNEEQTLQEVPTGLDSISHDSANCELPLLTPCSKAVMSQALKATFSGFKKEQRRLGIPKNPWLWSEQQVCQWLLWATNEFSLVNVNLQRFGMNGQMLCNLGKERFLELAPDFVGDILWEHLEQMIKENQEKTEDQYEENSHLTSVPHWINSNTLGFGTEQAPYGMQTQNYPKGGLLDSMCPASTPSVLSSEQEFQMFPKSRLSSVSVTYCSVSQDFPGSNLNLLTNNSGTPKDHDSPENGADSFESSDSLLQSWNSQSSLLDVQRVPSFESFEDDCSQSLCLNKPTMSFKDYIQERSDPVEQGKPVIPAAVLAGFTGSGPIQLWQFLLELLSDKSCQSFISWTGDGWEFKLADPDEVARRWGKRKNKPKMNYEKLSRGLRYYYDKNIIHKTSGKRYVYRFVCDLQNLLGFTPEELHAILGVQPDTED
Procedure, shortened: as §1

ETV3 = biological target: T11, ETV3 (Homo sapiens, UniProt P41162-2 1-143)
T11 sequence: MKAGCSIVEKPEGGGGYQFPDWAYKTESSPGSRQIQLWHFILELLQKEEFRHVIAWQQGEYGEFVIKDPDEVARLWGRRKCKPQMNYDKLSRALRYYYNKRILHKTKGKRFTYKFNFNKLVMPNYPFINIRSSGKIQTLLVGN
Procedure, shortened: as §1

ETV6 = ETV6 (Homo sapiens, UniProt P41212 1-452)
Procedure, shortened: as §1

Chain of SPIB (Q01892 whole entry): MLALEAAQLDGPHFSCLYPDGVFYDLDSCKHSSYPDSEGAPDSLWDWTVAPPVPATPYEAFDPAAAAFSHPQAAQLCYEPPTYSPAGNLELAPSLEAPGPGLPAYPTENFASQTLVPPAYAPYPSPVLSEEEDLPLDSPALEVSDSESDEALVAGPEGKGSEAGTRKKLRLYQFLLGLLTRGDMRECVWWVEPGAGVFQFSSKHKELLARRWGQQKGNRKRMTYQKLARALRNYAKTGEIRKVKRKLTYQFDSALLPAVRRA
Chain of ETV5 (P41161 whole entry): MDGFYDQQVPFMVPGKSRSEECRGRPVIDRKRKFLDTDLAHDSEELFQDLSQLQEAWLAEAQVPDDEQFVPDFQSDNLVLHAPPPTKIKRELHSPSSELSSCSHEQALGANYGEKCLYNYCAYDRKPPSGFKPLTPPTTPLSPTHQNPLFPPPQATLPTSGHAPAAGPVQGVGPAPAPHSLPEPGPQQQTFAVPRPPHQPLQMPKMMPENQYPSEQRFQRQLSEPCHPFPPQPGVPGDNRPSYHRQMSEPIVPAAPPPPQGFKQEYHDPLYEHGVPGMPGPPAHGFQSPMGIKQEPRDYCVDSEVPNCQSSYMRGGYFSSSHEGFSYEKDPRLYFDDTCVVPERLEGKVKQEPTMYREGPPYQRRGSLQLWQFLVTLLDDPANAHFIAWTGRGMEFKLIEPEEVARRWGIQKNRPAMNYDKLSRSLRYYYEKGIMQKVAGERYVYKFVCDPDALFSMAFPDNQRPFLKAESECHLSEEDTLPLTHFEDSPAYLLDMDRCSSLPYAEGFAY
Chain of ETV6 (P41212 whole entry): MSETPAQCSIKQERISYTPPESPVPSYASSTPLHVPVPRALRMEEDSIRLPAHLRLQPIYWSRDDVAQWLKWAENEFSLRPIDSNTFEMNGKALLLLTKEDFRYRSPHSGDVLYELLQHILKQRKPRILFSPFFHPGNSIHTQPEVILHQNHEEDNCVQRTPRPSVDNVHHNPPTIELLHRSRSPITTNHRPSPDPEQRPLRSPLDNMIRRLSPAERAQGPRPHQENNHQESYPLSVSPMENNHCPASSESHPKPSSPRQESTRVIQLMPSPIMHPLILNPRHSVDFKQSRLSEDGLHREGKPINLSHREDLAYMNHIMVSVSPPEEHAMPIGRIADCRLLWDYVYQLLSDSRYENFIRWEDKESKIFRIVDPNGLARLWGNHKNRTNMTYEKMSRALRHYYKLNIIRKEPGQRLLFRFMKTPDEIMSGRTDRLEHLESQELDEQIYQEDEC
Chain of ETV1 (P50549 whole entry): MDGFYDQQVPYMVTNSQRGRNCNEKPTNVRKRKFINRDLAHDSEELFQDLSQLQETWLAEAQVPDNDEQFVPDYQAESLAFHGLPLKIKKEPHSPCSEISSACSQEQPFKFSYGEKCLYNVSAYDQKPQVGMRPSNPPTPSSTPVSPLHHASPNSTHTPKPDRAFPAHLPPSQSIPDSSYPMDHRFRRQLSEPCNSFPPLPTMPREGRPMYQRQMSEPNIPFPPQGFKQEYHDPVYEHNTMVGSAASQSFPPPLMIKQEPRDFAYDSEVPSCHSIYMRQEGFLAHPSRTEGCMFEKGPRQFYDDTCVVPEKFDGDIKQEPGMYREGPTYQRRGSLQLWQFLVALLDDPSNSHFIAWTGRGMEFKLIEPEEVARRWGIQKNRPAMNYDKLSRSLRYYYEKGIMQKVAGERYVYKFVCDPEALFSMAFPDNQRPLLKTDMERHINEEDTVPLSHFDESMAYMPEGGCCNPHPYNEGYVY
Chain of ELF4 (Q99607 whole entry): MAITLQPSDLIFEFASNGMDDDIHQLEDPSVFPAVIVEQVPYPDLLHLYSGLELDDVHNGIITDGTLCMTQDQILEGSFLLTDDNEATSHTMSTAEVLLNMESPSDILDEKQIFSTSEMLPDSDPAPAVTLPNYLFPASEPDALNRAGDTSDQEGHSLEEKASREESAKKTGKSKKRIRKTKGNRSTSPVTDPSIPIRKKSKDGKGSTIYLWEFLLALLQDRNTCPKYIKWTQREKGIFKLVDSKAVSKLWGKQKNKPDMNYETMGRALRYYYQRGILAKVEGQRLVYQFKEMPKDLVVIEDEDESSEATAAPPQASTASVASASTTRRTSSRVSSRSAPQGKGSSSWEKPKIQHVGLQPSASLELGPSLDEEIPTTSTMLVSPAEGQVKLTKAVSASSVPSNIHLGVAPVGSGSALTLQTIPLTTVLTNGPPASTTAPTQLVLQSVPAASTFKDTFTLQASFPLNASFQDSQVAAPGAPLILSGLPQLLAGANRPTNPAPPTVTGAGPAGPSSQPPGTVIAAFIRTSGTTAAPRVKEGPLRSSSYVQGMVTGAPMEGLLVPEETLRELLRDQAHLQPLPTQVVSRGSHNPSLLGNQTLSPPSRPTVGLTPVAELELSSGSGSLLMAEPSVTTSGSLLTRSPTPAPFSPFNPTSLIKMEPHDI
Chain of ELF1 (P32519 whole entry): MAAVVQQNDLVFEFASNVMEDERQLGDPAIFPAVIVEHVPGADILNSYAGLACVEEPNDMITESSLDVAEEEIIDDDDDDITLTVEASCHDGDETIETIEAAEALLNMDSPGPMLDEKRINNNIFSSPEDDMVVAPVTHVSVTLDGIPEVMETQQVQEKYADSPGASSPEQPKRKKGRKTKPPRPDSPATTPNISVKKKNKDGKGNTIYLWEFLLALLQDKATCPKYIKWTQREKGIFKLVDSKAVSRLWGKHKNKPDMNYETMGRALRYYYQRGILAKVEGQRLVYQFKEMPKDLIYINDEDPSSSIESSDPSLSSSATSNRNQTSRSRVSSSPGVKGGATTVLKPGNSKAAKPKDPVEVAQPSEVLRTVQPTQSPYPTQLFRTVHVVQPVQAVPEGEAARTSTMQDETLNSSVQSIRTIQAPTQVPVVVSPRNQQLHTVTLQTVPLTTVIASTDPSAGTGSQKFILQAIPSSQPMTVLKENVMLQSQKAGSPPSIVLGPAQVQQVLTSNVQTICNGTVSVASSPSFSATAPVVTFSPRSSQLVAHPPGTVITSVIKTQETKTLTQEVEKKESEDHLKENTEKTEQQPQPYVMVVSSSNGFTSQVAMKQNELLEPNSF

CATCGC
binding signal (FLI1): 1.08 fold enrichment (6-mer frequency, TF over GST control)
binding signal (ELK1): 1.13 fold enrichment (6-mer frequency, TF over GST control)
binding signal (GABPA): 1.13 fold enrichment (6-mer frequency, TF over GST control)
binding signal (ERG): 1.06 fold enrichment (6-mer frequency, TF over GST control)
binding signal (ELF1): 1.06 fold enrichment (6-mer frequency, TF over GST control)
binding signal (SPI1): 1.06 fold enrichment (6-mer frequency, TF over GST control)
binding signal (SPIB): 1.1 fold enrichment (6-mer frequency, TF over GST control)
binding signal (ELK3): 1.23 fold enrichment (6-mer frequency, TF over GST control)
binding signal (FEV): 1.07 fold enrichment (6-mer frequency, TF over GST control)
binding signal (ETV5): 1.04 fold enrichment (6-mer frequency, TF over GST control)
binding signal (SPIC): 1.03 fold enrichment (6-mer frequency, TF over GST control)
binding signal (ELF4): 1.13 fold enrichment (6-mer frequency, TF over GST control)
binding signal (ETV1): 1.06 fold enrichment (6-mer frequency, TF over GST control)
binding signal (ERF): 1.06 fold enrichment (6-mer frequency, TF over GST control)
binding signal (ETV3L): 1.21 fold enrichment (6-mer frequency, TF over GST control)
binding signal (ETS2): 1.14 fold enrichment (6-mer frequency, TF over GST control)
binding signal (ETV3): 1.1 fold enrichment (6-mer frequency, TF over GST control)
binding signal (ETV6): 1.02 fold enrichment (6-mer frequency, TF over GST control)
